# IDE act: boosts human insulin-degrading enzyme activity in HEK cells. FAbeta-B cleavage, fluorescence polarization; 0% vehicle, 100% cell-free pure enzyme wells. activation, % at 5.96 µM. P14735. 0.073% of 340,000 active;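 active = activation above the mean of all tested compounds plus 3 SD, set per screening campaign, cut at about 17% in these data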
# IDE cell inh: inhibits human insulin-degrading enzyme in HEK cells; P14735; FAbetaB cleavage, fluorescence polarization; inhibition, % at 5.59 µM; 0.41% of 320,000 active;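 active = percent inhibition above the average of all tested compounds plus 3 SD, set per screening campaign, cut at about 16% in these data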;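 also: IDE supplied by intact live HEK cells; FP after avidin binding of uncleaved biotin substrate so inhibition keeps polarization high; 0% = DMSO wells and 100% = 60 µM reference IDE inhibitor Ii1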
# CHT allo act: human CHT allosteric activation; Q9GZV3; CHT-expressing cells, membrane potential dye, choline EC20; stronger effect = higher value; LV-AA mutant CHT in HEK293 cells; B-score at 10 µM; 0.49% of 310,000 active; AID 488977;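 active = initial fluorescence not abnormally high and integrated response B-score, plate-corrected, over 3 SD above library mean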
# TMEM16A inh: inhibitors of mouse TMEM16A calcium-activated chloride channel. Q8BHY3. HEK293 TMEM16A/YFP iodide influx fluorescence, ionomycin. normalized B-score (activity score, 25-100; higher = stronger inhibition) at 10 µM. 1.2% of 310,000 active. AID 588511;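 active = ratio plate-corrected score three or more library SD toward inhibition, starting fluorescence score within five deviations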;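 also: score derived from kinetic fluorescence span divided by baseline fluorescence per well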
# Target sequence (Q8BHY3 whole entry, looked up): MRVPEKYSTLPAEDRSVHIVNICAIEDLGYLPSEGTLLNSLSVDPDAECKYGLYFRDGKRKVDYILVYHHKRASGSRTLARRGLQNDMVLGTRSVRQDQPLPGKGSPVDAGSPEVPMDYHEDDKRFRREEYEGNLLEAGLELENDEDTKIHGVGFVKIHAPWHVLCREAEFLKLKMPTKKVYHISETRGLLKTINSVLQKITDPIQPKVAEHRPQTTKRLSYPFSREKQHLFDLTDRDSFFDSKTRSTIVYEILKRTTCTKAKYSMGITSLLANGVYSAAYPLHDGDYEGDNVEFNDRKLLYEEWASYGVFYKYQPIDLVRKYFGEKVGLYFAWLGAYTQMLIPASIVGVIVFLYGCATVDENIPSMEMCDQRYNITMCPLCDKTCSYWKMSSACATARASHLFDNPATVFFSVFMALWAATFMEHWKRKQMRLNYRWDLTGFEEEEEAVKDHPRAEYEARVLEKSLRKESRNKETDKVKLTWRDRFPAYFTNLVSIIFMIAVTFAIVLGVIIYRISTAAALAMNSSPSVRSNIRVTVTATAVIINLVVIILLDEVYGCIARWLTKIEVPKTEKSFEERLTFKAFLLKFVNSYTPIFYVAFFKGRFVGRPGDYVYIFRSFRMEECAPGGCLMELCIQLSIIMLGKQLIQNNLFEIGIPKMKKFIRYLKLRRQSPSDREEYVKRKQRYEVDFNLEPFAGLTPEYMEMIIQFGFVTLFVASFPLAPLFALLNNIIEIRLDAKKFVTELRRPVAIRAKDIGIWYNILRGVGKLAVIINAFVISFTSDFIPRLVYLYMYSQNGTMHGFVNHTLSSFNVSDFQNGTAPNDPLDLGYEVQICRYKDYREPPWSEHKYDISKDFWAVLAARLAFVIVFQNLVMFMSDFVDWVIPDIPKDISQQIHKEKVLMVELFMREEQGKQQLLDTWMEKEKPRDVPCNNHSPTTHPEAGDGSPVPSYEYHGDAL
# TMEM16A act: mouse TMEM16A channel activation, primary screen; Q8BHY3; B-score at 10 µM; HEK293 TMEM16A/YFP-H148Q/I152L, iodide quench fluorescence; stronger effect = lower value; AID 623877; 0.3% of 340,000 active;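 active = fluorescence-ratio B-score plate-corrected deviation score at least 3 library SD below zero, with starting fluorescence score within 5 deviations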;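 also: channel opened by trigger with iodide after compound preincubation; score built on the fluorescence ratio of max minus min over baseline; more negative score means more quench and so TMEM16A activation or potentiation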
# CHT inh: inhibitors of human choline transporter CHT; CHT-expressing cells, membrane potential dye, choline response; stronger effect = lower value; B-score at 10 µM; 0.86% of 310,000 active;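 active = B-score over 3 SD under the library average, and starting fluorescence ratio not unusually high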;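 also: choline stimulus applied at its EC90 after an EC20 pre-addition; B-score computed on integrated fluorescence ratio after choline addition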
# CHT inh conf: confirmation of human choline transporter CHT inhibitors | shares compounds with CHT inh | CHT-expressing cells, choline membrane potential dye; LV-to-AA substituted CHT, HEK293 cells | CHT activity remaining % of control (stronger effect = lower value), % at 10 µM | 70% of 2,400 active | AID 493221;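 active = choline transporter activity left, mean of duplicates at 10 µM, below buffer-only control mean minus 3 SD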;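 also: depolarization triggered by choline at its EC90 following an EC20 pre-addition; 0% = hemicholinium-3 full block and 100% = buffer-only control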
# HEK293 MPD ctr: CHT inhibitor counter-screen hit in parental HEK293 cells | shares compounds with CHT inh | membrane potential dye, choline response; active = decrease or increase beyond buffer ±3SD | membrane potential ratio readout (active if shifted either direction beyond buffer ±3SD; no single direction) at 10 µM | 4% of 2,400 active | AID 493222;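 also: parental cells lack the transporter so any hit is non-specific; ratio is peak minus trough fluorescence over baseline after EC90 choline challenge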
# The depositor's hits bear a star; i = inactive; nt = no result given. Most compounds without a hit are left out; they make up all but 2.7% or so of the library.
SMILES,IDE act,IDE cell inh,CHT allo act,TMEM16A inh,TMEM16A act,CHT inh,CHT inh conf,HEK293 MPD ctr
O=C(Nc1nccs1)C1CCN(S(=O)(=O)c2c(Cl)cccc2Cl)CC1,0.5,0.3,i,i,i,-5.88*,i,i
COc1cc(/C=N/NC(=O)C(=O)/C=C2\NC3(CCCC3)Cc3ccccc32)ccc1O,5.8,-3.7,i,i,i,i,nt,nt
O=c1[nH]c2ccsc2c(=O)n1CCO,9.6,6.9,i,i,i,i,nt,nt
CCCc1cc(NCCN(C)C)n2c(nc3ccccc32)c1C#N,-2.9,-2.6,i,i,i,-6.06*,50.8%*,i
CC(C)OC(=O)CN1CCN(C2c3ccccc3-c3ccccc32)CC1,-0.6,-3.5,i,i,i,-5.61*,70.4%*,i
Nc1ccc(C2(c3ccc(N)cc3)C(=O)Nc3ccccc32)cc1,-1.6,-5.3,i,i,i,-13.7*,-27.5%*,8.97*
C(=C\c1ccccc1)/CSc1nnc(-c2ccccc2)n1Cc1ccco1,-7.0,4.9,i,i,i,i,nt,nt
COc1ccc(-n2cnnc2SCC(=O)Nc2cc(S(=O)(=O)N3CCCCC3)ccc2C)cc1,1.2,0.5,i,i,i,-5.31*,53.1%*,i
COc1ccc(NC(=O)CN(C)C(=O)c2ccccc2Sc2ncnc3sc(C)c(C)c23)cc1,2.0,3.6,i,i,i,i,nt,nt
Cc1cc[n+](Cc2ccc([N+](=O)[O-])cc2)cc1,6.2,-1.4,i,i,i,i,nt,nt
COc1cc2ccccc2cc1C(=O)O,3.6,-1.4,i,i,i,i,nt,nt
Cc1cc2c(ncn2Cc2ccccc2)c([N+](=O)[O-])c1C,0.5,6.1,i,i,i,-5.3*,50.7%*,i
O=C(Nc1ccccc1Cl)N1CCN(c2ccc3nnc(-c4ccc(F)cc4)n3n2)CC1,-9.1,1.6,i,i,i,i,nt,nt
NCCCn1c(C(=O)c2ccc(Cl)cc2)c2ccc(C(F)(F)F)cc2[n+]1[O-],-5.1,4.8,i,i,i,-5.15*,31.4%*,2.25*
COc1ccc(C2=C(c3ccc(OC)c(OC)c3)CN3CCCCC3C2)cc1 (centres undefined),3.4,-3.0,nt,nt,nt,nt,nt,nt
O=C(Nc1ccc(S(=O)(=O)NCC2CCCO2)cc1)c1ccc(Cl)cc1[N+](=O)[O-] (centres undefined),6.8,7.1,i,i,i,-15.9*,0.4%*,i
CC(C)C1Nc2ccc(C(=O)NCCCN3CCOCC3)cc2NC1=O (centres undefined),2.9,-27.8,i,i,i,i,nt,nt
O=C(CSc1nnc(-c2ccco2)n1Cc1ccco1)NCc1cccs1,2.4,1.7,i,i,i,-5.28*,66.9%*,i
N#CC(C#N)=C(Nc1ccc(F)cc1)SCc1cccc(F)c1,5.2,3.8,i,25*,i,-5.81*,64.5%*,i
C/C(=C\C(=O)c1ccc(Br)cc1)NCc1ccccc1,3.0,0.8,i,i,i,i,nt,nt
O=C(NNS(=O)(=O)c1ccc([N+](=O)[O-])cc1)c1ccc2ccccc2c1O,3.1,nt,i,i,i,-4.98*,41.7%*,i
Fc1cccc(-c2cc3nc4c(c(N5CCC6(CC5)OCCO6)n3n2)CCCC4)c1,-2.1,3.6,i,i,i,-7.79*,i,i
Cn1c(CN2CCOCC2)nnc1SCC(N)=O,0.2,1.4,i,i,i,i,nt,nt
Cc1ccc(C)c(OCC(=O)O/N=C(\N)c2cccnc2)c1,-5.7,4.2,i,i,i,i,nt,nt
CC(C)(C)OC(=O)N1CCC(CC2CC(c3ccccc3)=NO2)(C(=O)NCc2ccccc2)CC1 (centres undefined),0.0,4.9,i,i,i,i,nt,nt
SMILES,IDE act,IDE cell inh,CHT allo act,TMEM16A inh,TMEM16A act,CHT inh,CHT inh conf,HEK293 MPD ctr
COc1ccc(/C=C(\C#N)c2nc3ccccc3[nH]2)cc1O,-5.2,nt,nt,nt,i,nt,nt,nt
NS(=O)(=O)c1ccc(NC(=O)CN2CCc3ccccc3C2)cc1,-5.5,-0.6,i,i,i,i,nt,nt
O=C(NNS(=O)(=O)c1ccc([N+](=O)[O-])cc1)C(=O)Nc1cccc(C(=O)O)c1,2.1,4.3,i,i,i,i,nt,nt
OC(CNCC#Cc1ccccc1)c1ccccc1 (centres undefined),0.1,2.2,i,i,i,-6.84*,52.4%*,i
CC12CCC(=O)N1C(C(=O)NNC(=O)COc1cccc(C(F)(F)F)c1)CS2 (centres undefined),-2.0,0.8,i,i,i,i,nt,nt
CC1CCC(NC(=O)c2ccc(NC3=NC4CS(=O)(=O)CC4S3)cc2)CC1 (centres undefined),-7.5,-1.4,i,i,i,-5.99*,33.9%*,i
O=C(c1ccc(CN2CCc3ccccc3C2)cc1)N1CCN(c2ccc(F)cc2)CC1,2.2,1.5,i,i,i,-4.97*,i,i
O=C(N/N=C/c1ccc(O)c([N+](=O)[O-])c1)C1CC1(c1ccccc1)c1ccccc1 (centres undefined),9.8,2.8,i,i,i,-9.34*,i,i
c1ccc(CNc2cnccn2)cc1,-7.7,0.3,i,i,i,i,nt,nt
C#CCOCCOCCOCCNc1nc(N2CCN(C(=O)CCCCCCCCCCNC(=O)[C@@H](CCC(=O)O)n3cc(CCCCCN)nn3)CC2)nc(N2CCN(C(=O)CCCCCCCCCCNC(=O)[C@H](CO)n3cc(CCCCCN)nn3)CC2)n1,5.0,-1.4,i,i,i,i,nt,nt
CCCCNc1ncnc2c1cnn2-c1ccccc1,-0.5,3.2,i,i,i,-5.39*,i,i
COc1ccc(OCC(=O)Nc2c(C(=O)N3CCC(N4CCCCC4)CC3)oc3ccccc23)cc1,6.8,1.6,i,i,i,i,nt,nt
CCOC(=O)c1cnc2ccccc2c1Nc1cccc(C(=O)O)c1,1.0,-2.2,i,i,i,i,nt,nt
O=[N+]([O-])c1ccc(NN=Cc2cccc3ccccc23)cc1,4.5,nt,nt,nt,i,nt,nt,nt
COc1ccc(Br)cc1C(=O)NC(=S)Nc1ccc(Cl)c(C(=O)O)c1,4.0,1.5,i,i,i,i,58.1%*,i
COc1ccc(-c2nc3ccccc3n2Cc2ccc(C)cc2)cc1,6.1,0.7,i,i,i,i,nt,nt
CN(C)S(=O)(=O)c1ccc(NC(=O)C2CC3C=CC2C3)cc1 (centres undefined),-5.9,7.8,i,i,i,-6.73*,i,i
COc1ccc(-c2nc(-c3cccs3)c(-c3cccs3)[nH]2)cc1O,4.5,0.7,i,i,i,-7.22*,69.8%*,i

# Compound activity deposited in PubChem BioAssay by several laboratories.
